Assay results reported in PubChem BioAssay (NCI).
“And” between values parts separate entries of the source, which are not always exact repeats. Identical values can stand only once. Compounds without any hit were thinned out: in the full panel of roughly 83,000, 20% have a hit.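 48-hour exposure, single concentration, 96-well plates; percent growth endpoint where 0 means no net growth. Active: below 10.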 The source made the active and inactive calls.

Key:
Assay in all cases: NCI-60 one-dose screen, 48 h (100 = growth as untreated, 0 = no growth, -100 = all killed)
Conditions in all cases: 10 µM unless noted
HCT-15 colon = test system: HCT-15 colon
HT29 colon = test system: HT29 colon
SNB-75 CNS = test system: SNB-75 CNS
SNB-19 CNS = test system: SNB-19 CNS
U251 CNS = test system: U251 CNS
PC-3 prostate = test system: PC-3 prostate
SK-MEL-5 melanoma = test system: SK-MEL-5 melanoma
UACC-62 melanoma = test system: UACC-62 melanoma
LOX IMVI melanoma = test system: LOX IMVI melanoma
SK-MEL-28 melanoma = test system: SK-MEL-28 melanoma

SMILES | growth (HCT-15 colon) | growth (HT29 colon) | growth (SNB-75 CNS) | growth (SNB-19 CNS) | growth (U251 CNS) | growth (PC-3 prostate) | growth (SK-MEL-5 melanoma) | growth (UACC-62 melanoma) | growth (LOX IMVI melanoma) | growth (SK-MEL-28 melanoma)
Cc1c(CC(=O)OCCO)cc(-c2ccc(Cl)cc2)n1-c1ccccc1 | 94.4% (inactive) | 101% (inactive) | 65.9% (inactive) | 95.3% (inactive) | 91.7% (inactive) | 101% (inactive) | 88.8% (inactive) | 77.7% (inactive) | 94% (inactive) | 109% (inactive)
Nc1ccc(S(=O)(=O)c2ccc(N)cc2)cc1 | 114% (inactive) and 106% (inactive) | 106% (inactive) and 98.1% (inactive) | 87.8% (inactive) | 100% (inactive) and 104% (inactive) | 94.6% (inactive) and 106% (inactive) | 85.2% (inactive) and 94.1% (inactive) | 92.8% (inactive) and 108% (inactive) | 98.7% (inactive) and 104% (inactive) | 94.6% (inactive) and 102% (inactive) | 114% (inactive) and 102% (inactive)
CCCn1nc(C(=O)N2CCCCC2)c2c1CCC(N1CCC(c3ccncc3)CC1)C2 (stereo not given) | 105% (inactive) | 100% (inactive) | 96.1% (inactive) | 102% (inactive) | 101% (inactive) | 101% (inactive) | 102% (inactive) | 112% (inactive) | 98.1% (inactive) | 115% (inactive)
NC(N)=NC(N)=NCCCc1ccco1 | 106% (inactive) | 94.4% (inactive) | 111% (inactive) | 103% (inactive) | 101% (inactive) | 103% (inactive) | 101% (inactive) | 113% (inactive) | 97.1% (inactive) | 98.8% (inactive)
COC(=O)c1nc(-c2ccc(C)cc2)oc1S(=O)(=O)c1ccc(Cl)cc1 | 73.5% (inactive) | 102% (inactive) | 100% (inactive) | 96.4% (inactive) | 93.4% (inactive) | 97% (inactive) | 96.5% (inactive) | 90.4% (inactive) | 42.3% (inactive) | 99% (inactive)
CC[C@]1(O)CC2CN(CCc3c([nH]c4ccccc34)C(C(=O)OC)(c3cc4c(cc3OC)N(C=O)[C@H]3[C@@](O)(C(=O)OC)[C@H](OC(C)=O)[C@]5(CC)[C@@H]6C[C@@H]6CN6CC[C@]43[C@@H]65)C2)C1 (stereo not given in full) | 15.5% (inactive) | -21.1% (active) | 10.8% (inactive) | 37.5% (inactive) | 6.57% (active) | 17.9% (inactive) | -49.4% (active) | 37.2% (inactive) | 26.6% (inactive) | 69.5% (inactive)
COc1cc(/C=C(/c2ccccc2)[N+](=O)[O-])c(OC)c2c1OCO2 | -30% (active) | 1.28% (active) | -92.6% (active) | -17.1% (active) | -92.9% (active) | -50.5% (active) | -40.9% (active) | -29.2% (active) | -87.6% (active) | -12.1% (active)
Cc1ccc(-c2nc3nc(-c4ccc(F)cc4)nc(N4CCCNCC4)c3o2)cc1 | -84.5% (active) | -81.6% (active) | -96% (active) | -94.4% (active) | -93.2% (active) | -85.2% (active) | -87.4% (active) | -82.3% (active) | -88.6% (active) | -93.8% (active)
CC1=CC(C)(C)NC(=S)N1c1ccc(Cl)cc1 | 96.9% (inactive) and 88.8% (inactive) | 103% (inactive) | 91.3% (inactive) and 108% (inactive) | 96.7% (inactive) and 96.9% (inactive) | 98.7% (inactive) and 102% (inactive) | 94% (inactive) and 85.1% (inactive) | 100% (inactive) and 103% (inactive) | 94.6% (inactive) and 84.9% (inactive) | 95.2% (inactive) and 97.7% (inactive) | 101% (inactive) and 105% (inactive)
O=C(c1ccc(Nc2nccc(NCCCNc3ccnc4cc(Cl)ccc34)n2)cc1)N1CCCCC1 | 92.2% (inactive) | 19.7% (inactive) | 90.5% (inactive) | 35% (inactive) | 23% (inactive) | 36.5% (inactive) | 43.7% (inactive) | 21.4% (inactive) | -14.3% (active) | 71.8% (inactive)
COc1ccc(-c2nn3c(-c4cc(F)c(Cl)cc4Cl)nnc3s2)cc1 | 42% (inactive) | 5.17% (active) | 7.7% (active) | 40.6% (inactive) | 35.6% (inactive) | 42.8% (inactive) | 20.1% (inactive) | 44.4% (inactive) | 42.1% (inactive) | 36.7% (inactive)
CCCc1cc(C(N)=S)ccn1 | 102% (inactive) | 97.6% (inactive) | 103% (inactive) | 115% (inactive) | 103% (inactive) | 98.3% (inactive) | 107% (inactive) | 108% (inactive) | 96.7% (inactive) | 116% (inactive)
OCCN1CCN(c2cc(-c3cccc(OC(F)(F)F)c3)nc3ccc(N4CCCC4)cc23)CC1 | 10.9% (inactive) | 5.34% (active) | 53.5% (inactive) | 74.1% (inactive) | 29.3% (inactive) | 25.9% (inactive) | 46.7% (inactive) | 59.6% (inactive) | 9.02% (active) | 71.1% (inactive)
C=C1C(=O)O[C@H]2[C@H]1CC/C(CNS(=O)(=O)c1ccc3ccccc3c1)=C\CC[C@@]1(C)O[C@@H]21 | -78.5% (active) | -78.2% (active) | 38.2% (inactive) | 71.9% (inactive) | 48.9% (inactive) | 53.6% (inactive) | 31.8% (inactive) | -12% (active) | -84.8% (active) | -8.36% (active)
O=C(Nc1ccc(Cl)c(Cl)c1)Nc1ccc(Cl)c(Cl)c1 | -16.7% (active) and 18.2% (inactive) | -82.6% (active) and 7.52% (active) | -94.2% (active) and 38.3% (inactive) | -62% (active) and 26.5% (inactive) | -84.3% (active) and 13.3% (inactive) | -80.2% (active) and 11.1% (inactive) | -97.2% (active) and 34.6% (inactive) | -89.2% (active) and 12.2% (inactive) | -89.4% (active) and 9.39% (active) | -78.8% (active) and 34.9% (inactive)
CCCCC(NC(=O)CN1C(=O)/C(=C/C(C)=C/c2ccccc2)SC1=S)C(=O)O (stereo not given) | 108% (inactive) | 120% (inactive) | 98.7% (inactive) | 95.7% (inactive) | 110% (inactive) | 107% (inactive) | 101% (inactive) | 92.7% (inactive) | 94.7% (inactive) | 104% (inactive)
O=C(N=Nc1c(O)[nH]c2ccccc12)Nc1ccc(Br)cc1 | 77% (inactive) | 97.6% (inactive) | 105% (inactive) | 96.5% (inactive) | 101% (inactive) | 91.9% (inactive) | 81.9% (inactive) | 79.3% (inactive) | 78% (inactive) | 89.3% (inactive)
CC(C)(C)c1cc(NC(=O)Nc2ccc(-c3cn4c(n3)sc3cc(OCCN5CCOCC5)ccc34)cc2)no1 | 23.8% (inactive) and 51.5% (inactive) | -41.7% (active) and -1.96% (active) | 45.4% (inactive) and -7.53% (active) | 37.4% (inactive) and 11.4% (inactive) | -3.4% (active) and 0.378% (active) | 22.8% (inactive) and 15.2% (inactive) | 13.5% (inactive) and 9.61% (active) | -53.4% (active) and 5.34% (active) | 0.319% (active) and 23.4% (inactive) | 42.9% (inactive) and 33.8% (inactive)
O=C(Cc1ccc(F)cc1)c1ccccc1 | 108% (inactive) | 109% (inactive) | 100% (inactive) | 109% (inactive) | 106% (inactive) | 91.4% (inactive) | 110% (inactive) | 106% (inactive) | 102% (inactive) | 114% (inactive)
Cc1cc(N2CCCCC2)nc(NCc2cc(Nc3ccnc4cc(Cl)ccc34)ccc2F)n1 | -55.1% (active) | -58.4% (active) | -37.1% (active) | 40.9% (inactive) | -90.9% (active) | 17.4% (inactive) | -96.3% (active) | -80.7% (active) | -79.2% (active) | -73.8% (active)
C=CCNC(=O)Cc1c(-c2ccc(OC)cc2)oc2c(OC)c3c(c(OC)c12)OCO3 | 86.7% (inactive) | 86.5% (inactive) | 96.4% (inactive) | 95.3% (inactive) | 105% (inactive) | 95.2% (inactive) | 96.3% (inactive) | 89% (inactive) | 93% (inactive) | 109% (inactive)
COc1c(NC=O)c2c(c([N+](=O)[O-])c1OC)C(=O)OC2 | 115% (inactive) and 90.4% (inactive) | 102% (inactive) and 112% (inactive) | 89.1% (inactive) and 62.6% (inactive) | 102% (inactive) and 99.5% (inactive) | 99.9% (inactive) and 101% (inactive) | 90.7% (inactive) and 102% (inactive) | 112% (inactive) and 95.4% (inactive) | 104% (inactive) and 93.7% (inactive) | 103% (inactive) | 111% (inactive) and 103% (inactive)
